Assay outcomes deposited in PubChem by several laboratories.
S1P4 antagonist = S1P4 receptor antagonists, primary screen, cell-based; S1P4-expressing cells, antagonist mode, reporter read-out; AID 1510, 2009; inhibition, % at 4.98 µM; 0.26% of 220,000 active; in the data active means inhibition above about 29%;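 further: 0% = wells stimulated with agonist and 100% = vehicle wells without agonist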
Cl transport mod = KCC2 cotransporter modulators, thallium flux, primary screen, cell-based, HEK293 KCC2, FluoZin-2 fluorescence, MLSMR; Solute carrier family 12 member 5 (Homo sapiens), Q9H2X9; KCC2 cells, thallium flux FluoZin-2 fluorescence; B-score of Tl+ flux slope (higher = more flux/activation; lower = inhibition) at 10 µM; 2.2% of 190,000 active; AID 1456, 2008;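 active means thallium flux slope and its plate-corrected score both differing from the plate sample mean at a set confidence after two filtering rounds, in either direction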;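 further: slope of fluorescence scaled to starting intensity during 10 to 20 s after thallium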
RAM inhibit = inhibitors of the yeast RAM network, primary screen, dse1pr::URA3 reporter, 5-FOA selection. S. cerevisiae dse1pr::URA3 reporter, 5-FOA growth OD615, 2 d; analog-sensitive cbk1-as2 kinase mutant strain. inhibition, % at 50 µM. 1.8% of 190,000 active;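 active means inhibition above a set limit, 3 SD over mean compound inhibition, cut at about 8.4% in these data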;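 further: 0% = DMSO-only wells with no growth and 100% = 10 µM 1-NA-PP1 full growth; inhibition rescues growth on 5-FOA so higher OD means more RAM inhibition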
S1P3 antag = S1P3 receptor antagonists, primary screen, cell-based; CHO S1P3 NFAT-BLA reporter, FRET fluorescence, antagonist mode; AID 485, 2006; 0.27% of 170,000 active; inhibition, % at 4.98 µM;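 active means inhibition above the plate cutoff, the mean inhibition of test wells on that plate plus 3 SD, cut at about 28% in these data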;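 further: cells challenged with S1P at its EC80 of 0.8 µM; blue over green emission ratio from cleaved BLA substrate after 4 h stimulation; 0% = S1P-stimulated wells and 100% = unstimulated DMSO-only wells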
ROMK mod = ROMK potassium channel modulators, primary screen, cell-based, thallium flux, MLSMR library. AID 1918, 2009. B-score at 10 µM. Tet-inducible ROMK, thallium flux fluorescence; actives lie on both sides. ATP-sensitive inward rectifier potassium channel 1 (Homo sapiens), P48048. 2% of 130,000 active;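 active means signal ratio slope over the read window, or its plate-corrected B-score, at least 3 SD from the plate mean, either direction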;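 further: B-score of the F/F0 ratio slope over 7 to 12 s after thallium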
S1P4 ag = S1P4 receptor agonists, primary screen, cell-based. AID 1509, 2009. activation, % at 4.98 µM. S1P4-expressing cell line, agonist reporter assay. 0.35% of 220,000 active. Sphingosine 1-phosphate receptor 4 (Homo sapiens), O95977; in the data active means activation above about 11%;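 further: 0% = DMSO vehicle and 100% = reference agonist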
KCC2 sec1 = KCC2 modulators in sodium-free buffer, confirmation, cell-based, HEK293 KCC2, thallium flux, secondary assay. shares compounds with Cl transport mod. 15% of 3,700 active. FluoZin2 fluorescence; active compounds read high. normalised thallium flux (F/F0 slope) at 10 µM;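 active means thallium flux slope above the same plate's solvent-only control mean plus 3 SD; inconclusive means the two replicate wells disagree; inactive means no significant difference from solvent-only control wells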
KCC2 bumet counter = thallium flux persisting under bumetanide in KCC2 cells, confirmation, counter-screen for KCC2 modulator project, cell-based, HEK293 KCC2, FluoZin2, secondary assay 3; shares compounds with Cl transport mod; HEK293-KCC2 + bumetanide/ouabain; active compounds read high; normalized thallium flux at 10 µM; 49% of 3,700 active;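 active means thallium entry rate above the same plate's blocked-transporter control wells by more than 3 SD; inconclusive means the two repeat wells disagree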;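 further: raw slope of fluorescence over initial fluorescence between 10 and 20 s after thallium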
KCC2 secondary2 = KCC2 modulators without ouabain present, confirmation, cell-based, HEK293 KCC2, thallium flux, FluoZin2, secondary assay 2; thallium flux FluoZin2 fluorescence; actives lie on both sides; F/F0 rise rate, 10–20 s post-thallium; normalized thallium flux at 10 µM; AID 1715, 2009; 23% of 3,700 active; shares compounds with Cl transport mod;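 active means thallium flux slope more than 3 SD above or below the plate's solvent-only control mean, mostly below; inconclusive means the two repeat wells disagreed; inactive means no significant shift from solvent-only controls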;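 further: raw slope with 0.1% DMSO as baseline and bumetanide as block control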
HEK293 Tl flux = thallium flux modulation in parental HEK cells, confirmation, counter-screen for KCC2 modulator project, cell-based, counterscreen 1; shares compounds with Cl transport mod; HEK293 parental cells, thallium flux FluoZin2, ouabain; baseline-ratio fluorescence slope, 10–20 s after thallium; thallium flux rate (normalised fluorescence) at 10 µM; 46% of 3,700 active; AID 1716, 2009;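 active means thallium flux rate significantly above the same plate's solvent-only control wells, beyond their mean plus 3 SD; inconclusive means the two replicate wells gave conflicting results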
KCC2 ouabain = KCC2 inhibitors and activators, ouabain retest, confirmation, HEK-KCC2 cells; shares compounds with Cl transport mod; 48% of 3,700 active; raw Tl+ flux slope (below DMSO = inhibition, above = activation) at 10 µM; AID 1717, 2009; HEK293-KCC2, thallium flux FluoZin2 fluorescence; bidirectional: low = inhibitor, high = activator;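 active means thallium flux slope beyond 3 SD from same-plate DMSO control mean in most replicates, usually higher, sometimes lower; inconclusive means repeat tests gave conflicting results; inactive means no significant difference from controls in most replicates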;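 further: slope of initial-normalized fluorescence between seconds 10 and 20 after thallium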
HEK counter2 = native HEK Tl+ uptake effects, second counter-screen – HEK cells, counterscreen 2, counter-screen for KCC2 modulator project, confirmation; HEK293 parental, thallium flux FluoZin-2 fluorescence slope; AID 1718, 2009; thallium flux slope at 10 µM; shares compounds with Cl transport mod; 33% of 3,700 active;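 active means thallium flux slope above the same plate's solvent-control mean plus 3 SD in both duplicate wells; inconclusive means duplicate wells that disagreed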;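 further: run without ouabain in cells lacking the KCC2 cotransporter; slope of fluorescence scaled to its starting value between 10 and 20 s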
* = called active by the depositor; ? = inconclusive; . = no result shown. Only some compounds are listed: those with a hit (about 5.1% of all), similar ones and a draw of the others.

SMILES	S1P4 antagonist	Cl transport mod	RAM inhibit	S1P3 antag	ROMK mod	S1P4 ag	KCC2 sec1	KCC2 bumet counter	KCC2 secondary2	HEK293 Tl flux	KCC2 ouabain	HEK counter2
Cc1ccc(C)c(S(=O)(=O)NC(C)C(=O)Nc2ccc(-c3nc4ccccc4s3)cc2)c1 (stereo unspecified)	-10	4.8*	2	.	-0.068	2	0.017	0.0059*	0.03	?	0.017	0.011
Cc1ccccc1Cn1c(O)c(N=NC(=S)Nc2ccccc2F)c2ccccc21	17	9.6*	5	9	-1.7	2	?	0.025*	0.036	?	?	?
CCN1CNC(=S)N(C(C)c2ccccc2)C1 (stereo unspecified)	-17	1.1	1	-12	-0.21	1	.	.	.	.	.	.
CC(C)CC(c1nnnn1C1CCCC1)N1CCC(C(N)=O)CC1 (stereo unspecified)	3	2.7*	2	-9	1.4	-1	0.006	0.0044	0.028	0.0079	0.019	0.0095
O=C(/C=C/c1ccc(F)cc1)NC(=S)N1CCN(Cc2ccccc2)CC1	-4	40*	.	-2	.	0	0.0063	0.042*	0.032	0.03*	0.031*	0.026*
O=C(CNC(=O)c1ccccc1F)N/N=C/c1cn[nH]c1-c1ccccc1	-1	-2.1	0	2	0.12	2	.	.	.	.	.	.
Cc1ccc[n+](CC(=O)Nc2cc(C(F)(F)F)ccc2Cl)c1	-20	0.056	2	.	.	2	.	.	.	.	.	.
CN1CCN(C(=S)NC(=O)c2ccc(Cl)cc2)CC1	-12	14*	2	-12	.	1	0.0066	0.02*	0.034	0.018*	0.029*	0.017*
O=C(NCCN1CCOCC1)c1cccn2c(=O)c3c4c(sc3nc12)CCCC4	-28	-1.2	.	-8	0.15	1	.	.	.	.	.	.
CC(c1ccccc1)n1c(-c2cccs2)nc2c(c(=O)c3ccccc3n2C)c1=O (stereo unspecified)	-2	-3.6*	.	-3	.	1	0.0077	0.0064	0.029	0.0057*	0.018	0.0097
Cn1cnnc1SCC(=O)NCc1ccccc1	4	-0.67	1	-23	-0.19	-1	.	.	.	.	.	.
Cc1ccc(C(C)C)c(OCc2n[nH]c(=S)o2)c1	-16	28*	-2	-2	0.55	2	0.014	0.043*	?	0.034*	0.035*	0.034*
CC1CCN(C(=O)CSc2ccc(-c3ccc(F)cc3)nn2)CC1	-4	-5.3*	0	13	0.16	-1	0.0058	?	0.021*	0.0075	0.015*	0.0098
CSCCCNC(=S)N(C)CC(=O)Nc1ccc(C)cc1	-2	0.44	3	4	0.48	2	.	.	.	.	.	.
O=S(=O)(NCCc1ccccc1F)c1cccc(S(=O)(=O)N2CCOCC2)c1	-16	.	2	.	.	-1	0.0061	0.0054	0.026*	0.0072	?	0.01
CCc1ccc(Nc2nnc(SCC(=O)Nc3sccc3C(N)=O)s2)cc1	-16	-4.9*	4	-3	.	0	0.0054	0.0047	0.023*	0.0069	?	0.011
O=C(Nc1ccn(-c2ccccc2)n1)c1ccc(S(=O)(=O)N2CCCCCC2)cc1	-3	.	7	36	0.19	1	?	0.0041	0.029	0.0072	0.016*	0.011
CCn1nnnc1SCC(=O)Nc1nc(-c2cccs2)cs1	-5	-4.1*	2	-5	.	1	0.0088	0.0063	?	0.0067	0.014*	0.01
O=C(/C=C/c1ccccc1)Nc1nnc(-c2ccco2)o1	11	2.8*	1	-16	-0.025	-1	0.007	0.0083*	0.028	?	0.019	0.01
COc1cc(NC(=O)C2CCCN2C(=O)OCc2ccccc2)cc(OC)c1 (stereo unspecified)	-5	0.19	0	1	-0.24	2	.	.	.	.	.	.
Cc1ccc(Cn2c(O)c(N=NC(=S)Nc3ccccc3F)c3cc(S(=O)(=O)N4CCOCC4)ccc32)cc1	-32	6.7	5	-1	-0.3	-1	.	.	.	.	.	.
Cc1ccc(C(=O)NC(=S)N2CCN(C(=O)OC(C)(C)C)CC2)cc1Br	-1	19*	4	7	.	3	?	0.088*	0.074*	0.062*	0.087*	0.057*
CC1CN=C(N(C(=O)Nc2ccccc2)C(C)c2ccccc2)S1 (stereo unspecified)	0	-0.74	.	8	.	1	.	.	.	.	.	.
COc1ccc(C2C(C(=O)c3ccco3)=C(O)C(=O)N2c2nnc(C)s2)cc1 (stereo unspecified)	-9	.	0	3	-0.32	2	.	.	.	.	.	.
C=C(C)CNC(=S)NN=C1c2ccccc2-c2ccccc21	-9	28*	4	-6	1.8	0	0.0068	0.075*	0.046*	0.026*	0.055*	0.027*
CC(C)OP(=O)(OC(C)C)C(O)c1cccc([N+](=O)[O-])c1 (stereo unspecified)	-4	0.78	.	4	.	0	.	.	.	.	.	.
Cc1ccc(N2C(=O)C(Cc3ccc(O)cc3)NC2=S)cc1C (stereo unspecified)	-6	-3.9*	1	-3	-0.019	1	0.0088	0.0047	0.032	0.0074	0.023	0.01
